The entries come from a sample that favours hits as a whole.
Dicer processing: inhibitors of human Dicer processing of pre-microRNA | Q9UPY3 | cat-ELCCA pre-miR-21 Dicer processing, chemiluminescence; stronger effect = higher value | z-score at 25 µM | 47,000 compounds, 6% hits | AID 1347074; in the data active = z-score above about 3, passing the limit was not always enough;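 note: plate controls were vehicle for no effect and no enzyme for full effect; higher signal means more uncleaved substrate so more Dicer inhibition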
An asterisk follows results filed as active.

SMILES | Dicer processing
N=C(N)SCc1cc2ccccc2o1 | 3.22*
CCOc1cc(-c2cc(OCC)c3c(C)oc(C)c3c(=O)c2)ccc1O | 3.55*
Nc1ccc(-c2nc3ccc(N)cc3s2)cc1 | 2.29
Cc1ccc(-n2nnnc2SCC(=O)C(C)(C)C)c(C)c1 | 1.96
O=C(O)c1ccc2nc(-c3ccccc3)sc2c1 | 3.75*
O=C1C2C3C=CC(CC3)C2C(=O)N1c1cccc(Cl)c1 (stereo unspecified) | 3.34*
Cc1[nH]ccc(=O)c1OCc1ccc(Cl)cc1Cl | 0.06
Cn1nccc1N1C(=O)c2ccccc2C1=O | -1.12
O=C(Nc1cccc(Cl)c1)O/N=C1\CC(c2ccccc2)Oc2ccccc21 (stereo unspecified) | -0.91
CSC(=N\N=C(/C)c1cc2ccccc2o1)/N=C/N(C)C | -1.29
CCc1ccc(NC2CC(=O)N(c3ccc(C)cc3Br)C2=O)cc1 (stereo unspecified) | 3.27*
O=C(O)c1ccc(-n2nnnc2SCC(=O)N2CCOCC2)cc1 | 0.41
CC(=O)OC12CC3CC(C1)CC(C(=O)O)(C3)C2 | -7.49
O=C(CSc1nc2ccccc2nc1N1CCOCC1)NC1CC1 | 2.46
CCOC(=O)c1cc(C2CC2)nc2ccccc12 | -1.23
Cc1cc(Oc2ccc(C(F)(F)F)cc2NS(C)(=O)=O)cc(C)c1Cl | -0.2
Cc1ccc(C(=O)C2CCN(C(=S)Nc3ccc(Cl)cc3Cl)CC2)cc1 | -0.88
COc1cc(/C=C2/N=C(c3ccccc3)NC2=O)cc(OC)c1OC | -0.05
COc1ccc2[nH]cc(CCNC3CC(=O)N(c4ccc(Br)cc4)C3=O)c2c1 (stereo unspecified) | 3.49*
Cc1cc(NC(=O)c2cc3c(s2)-c2ccccc2CC3)ccc1Br | 1.01
Cc1ccc(C2C3=C(Nc4c2c(=O)[nH]c(=O)n4C)c2ccccc2C3=O)cc1 (stereo unspecified) | 2.19
COc1ccc(OC)c(Sc2ccc(C(F)(F)F)cc2[N+](=O)[O-])c1 | 7.84*
CC12CCC(c3c(C(F)(F)F)n[nH]c31)C2(C)C (stereo unspecified) | 0.43
Cc1cc(Nc2ccccc2)n2ncnc2n1 | -1.45
Fc1cc(Cl)ccc1CSc1nc2ncccc2[nH]1 | -0.21
SMILES | Dicer processing
Cc1ccc(Nc2nc(C(F)(F)F)cs2)cc1 | 0.07
COc1ccc(/C(O)=C2\C(=O)C(=O)N(CCCN(C)C)C2c2ccc(N(C)C)cc2)cc1 (stereo unspecified) | 1.13
O=C1c2ccccc2NC(c2ccc3c(c2)OCO3)N1Cc1ccccc1 (stereo unspecified) | 3.43*
COC(=O)c1ccccc1NC(=S)N(N)CCO | -0.19
COC(=O)CO/N=C/c1ccc(Cl)cc1Cl | -0.09
CSC(=NCc1ccccn1)NC#N | 0.07
CCOC(=O)CS(=O)c1sc(C(=O)OCC)c2c1C(=O)CCC2 (stereo unspecified) | -3.87
Cc1cc(=O)n2[nH]c(-c3ccc(Cl)cc3)nc2n1 | 6.53
NS(=O)(=O)c1ccc(CNS(=O)(=O)Cc2ccccc2)cc1 | -0.27
COc1ccc(C2Nc3c(C)cccc3-c3cc(C)nn32)cc1 (stereo unspecified) | 0.76
C=CCN1C(=O)C2(/C(=C(/O)c3ccc(OCC)cc3)C(=O)C(=O)N2CCOC)c2ccccc21 (stereo unspecified) | 2.44
CSc1nnc2c(n1)OC(c1ccc(C)cc1)Nc1ccccc1-2 (stereo unspecified) | -0.71
O=S(=O)(NCC1COc2ccccc2O1)c1ccccc1 (stereo unspecified) | 2.45
c1nc(Nc2ccc3c(c2)OCO3)c2[nH]cnc2n1 | -2.24
Cc1cc(N=CN(C)C)c2ccccc2n1 | -1.68
Cc1cc(Br)cnc1N=CNO | 0.37
O=C(O)c1cc(NCc2ccc3c(c2)OCO3)ccc1N1CCOCC1 | 2.76
Cn1c(=O)oc2cc(S(=O)(=O)Nc3ccc(O)cc3)ccc21 | 0.87
Cc1onc(-c2ccccc2Cl)c1C(=O)N(CCC#N)C1CCCCC1 | 5.35
CCOC(=O)NC(=S)Nc1ccc(F)cc1F | 2.02
CN1CCN(c2ncnc3sc4c(c23)CCCC4)CC1 | 3.1*
CCOC(=O)c1sc(Nc2nc(C)c(CC)c(OC)n2)nc1C | 0.87
O=C(CSc1nc2ccccc2nc1N1CCOCC1)NCC1CCCO1 (stereo unspecified) | 3.05*
CSc1sc(-c2nc(C)cs2)c(C)c1-c1cnc(SCC(=O)Nc2cccc(C(F)(F)F)c2)nc1 | -0.99
O=C(CSc1nc2c(c(C(F)(F)F)n1)CCc1ccccc1-2)NCc1ccncc1 | 1.98
SMILES | Dicer processing
CC(C)c1ccc(NC2(C#N)CCCCC2)cc1 | 1.36
Cc1c(OCc2ccccc2F)ccc2c1OC(C)(C)CC2=O | -0.37
COc1ccc(C2SCCN2S(=O)(=O)c2cccc(C)c2)cc1 (stereo unspecified) | 6.16*
Cc1ccc(NC(=S)Nc2ccc(C)cc2C)c(C)c1 | 0.92
CCCCCCn1c(C2CC(=O)N(c3ccccc3)C2)nc2ccccc21 (stereo unspecified) | 2.21
Nc1cc(=O)[nH]c2nnc(SCc3ccccc3Cl)n12 | 2.51
COc1ccccc1Oc1ccc(C(F)(F)F)cc1NC(=O)NC(=O)c1ccccc1F | -0.85
Cn1c(=O)c2c(O)cc(=O)n(C)c2n(C)c1=O | -0.77
Cc1nn(CC(=O)O)cc1Br | 0.96
COc1ccc(-c2csc3nc(-c4ccc(F)cc4)oc(=O)c23)cc1 | 0.76
COC(=O)c1cc(OCC(F)(F)F)nc(OCC(F)(F)F)c1 | -1.05
COc1ccccc1C1C(C(=O)OCC2CCCO2)=C(C)NC2=C1C(=O)CC(C)(C)C2 (stereo unspecified) | 0.12
C=CCSc1nnc2[nH]c(=O)cc(N)n12 | 5.19*
CC(C)S(=O)(=O)c1csc(C(=O)N/N=C/c2ccccc2)c1-n1cccc1 | 1.23
COc1ccc(O)c(C2=NN3C(C2)c2cc(Br)ccc2OC3c2ccncc2)c1 (stereo unspecified) | 13.1*
Cc1ccccc1-c1nc2cc(NCc3cccs3)ccc2o1 | 8.16*
COc1cccc(C2Nc3c(C)cccc3-c3cc(C)nn32)c1OC (stereo unspecified) | 0.22
COc1ccc2nc(N)sc2c1 | 0.42
COc1ccccc1N1CCN(Cc2cc(Cl)c(O)c3ncccc23)CC1 | -0.05
CC(C)S(=O)(=O)c1csc(NC(=O)N=S(C)(=O)c2ccc(Cl)cc2)c1Cl (stereo unspecified) | -0.93
CCCc1cc2c(c(N)n1)c(=O)oc1ccccc12 | -0.55
CN(CCOC(=O)c1cccs1)C(C)(C)C | 0.76
Cc1ccccc1-c1nnc2c3ccccc3c(C)nn12 | 4.96*
C/C(=C\c1cc(Br)cs1)[N+](=O)[O-] | 1.26
CC(=O)Nc1nc(CC(=O)O)cs1 | 0.71
CCCCOC(=O)/N=C/c1c(O)c2ccccc2oc1=O | 0.7
Cc1cc(C)c(S(=O)(=O)Nc2ccc(O)c(Sc3ncn[nH]3)c2)cc1C | 7.3*
O=c1oc(-c2ccccc2Cl)nn1-c1ccc(C(F)(F)F)cn1 | 0.3
